Results published in PubChem BioAssay (NCATS).
Several values for one entry are separate records, joined by “and”; a condition that tells them apart may be missing. Equal values may be shown once. Results filed as inconclusive are left out. Where a call stands in place of a potency, no number is given. A number with no mark means an inactive call. Activity calls are given as the source filed them. Calls follow the shape of the dose curve; as a rule, active = well fitted curve in the direction sought with a large enough effect; inconclusive = small, poorly fitted or top-dose-only effect, or another doubt; inactive = no such curve, though single readings can be large; an effect the other way counts as inactive or inconclusive. Square brackets hold non-standard residues; d marks the D form. Peptide text beside a SMILES is read from it. ξ: configuration not given here. ξLac(3-iPr) = CC(C)CC(O)C(=O)O; NMeV = CN[CH](C(=O)O)C(C)C; NMeA = CN[CH](C)C(=O)O; βAla = NCCC(=O)O

Experiments:
[1] = target: Cellular tumor antigen p53 (Homo sapiens) (UniProt P04637); assay: Primary qHTS for small molecule compounds that upregulate eGFP-tagged delta133p53alpha (in N-terminal) cells. (AID 2060322); details: NCI-H358 eGFP-delta133p53alpha fluorescence, 24 h; activation: active compounds read high; also: nearly all actives have a fitted effect of over 75% in size; also: potency is read from the fitted curve at half-maximal effect; as to activation: series mostly up to about 56 µM
Method in brief: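 NCI-H358 cells pre-induced 24 h with 10 ng/ml doxycycline to express N-terminal eGFP-delta133p53alpha, then dosed 24 h at 37C without doxycycline; fixed, Hoechst-stained, GFP intensity by laser scanning cytometry, normalized to DMSO (0%) and 57.5 uM 5-azacytidine (100%).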

[2] = target: Aldehyde dehydrogenase, mitochondrial (Homo sapiens) (UniProt P05091); assay: qHTS for Inhibitors of the Aldehyde Dehydrogenase Family (ALDH2) Primary screen (AID 2061308); also: nearly all actives have a fitted effect of over 55% in size
[3] = target: Retinaldehyde dehydrogenase 3 (Homo sapiens) (UniProt P47895); assay: qHTS for Inhibitors of the Aldehyde Dehydrogenase Family (ALDH1A3) Primary screen (AID 2061315)
[4] = target: Retinaldehyde dehydrogenase 3 (Homo sapiens) (UniProt P47895); assay: qHTS for Inhibitors of the Aldehyde Dehydrogenase Family (ALDH1A3) Validation screen (AID 2061312); also: nearly all actives have a fitted effect of over 45% in size
[5] = BET inhibitor-based combinations targeting novel dependencies in MECOM-rearranged (r) AML: UCSD-AML1 cell line (AID 2202235); also: nearly all actives have a fitted effect of over 40% in size; also: potency is read from the fitted curve at half-maximal effect
Method in brief: (§1)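 Activity is given as area under the curve and as Z-AUC, mean-centred within each cell line. It comes from 11-point dose curves normalized to DMSO and empty wells. CellTiter-Glo luminescence was read after 48 hr drug exposure of 500 cells/well.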

[6] = BET inhibitor-based combinations targeting novel dependencies in MECOM-rearranged (r) AML: AML-191 cell line (AID 2202236; also: nearly all actives have a fitted effect of over 35% in size; also: potency is read from the fitted curve at half-maximal effect)
Method in brief: (§2)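 Cells were plated at 500 per well and exposed to an 11-point dose series of each drug for 48 hr. Viability was measured by CellTiter-Glo luminescence, normalized to DMSO and empty-well controls, and summarized as AUC and per-cell-line Z-AUC.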

[7] = BET inhibitor-based combinations targeting novel dependencies in MECOM-rearranged (r) AML: AML-194 cell line (AID 2202237; also: nearly all actives have a fitted effect of over 40% in size; also: potency is read from the fitted curve at half-maximal effect)
Method in brief: as §2

[8] = BET inhibitor-based combinations targeting novel dependencies in MECOM-rearranged (r) AML: OCI-AML3 cell line (AID 2202232); details: Potency: OCI-AML3 viability; also: series mostly up to about 46 µM; nearly all actives have a fitted effect of over 35% in size
Method in brief: as §2

[9] = BET inhibitor-based combinations targeting novel dependencies in MECOM-rearranged (r) AML: HNT-34 cell line (AID 2202234); also: nearly all actives have a fitted effect of over 35% in size
Method in brief: as §1

[10] = BET inhibitor-based combinations targeting novel dependencies in MECOM-rearranged (r) AML: MV-4-11 cell line (AID 2202233); also: nearly all actives have a fitted effect of over 45% in size
Method in brief: as §1

Chain of Cellular tumor antigen p53 (Homo sapiens) (P04637 whole entry, looked up): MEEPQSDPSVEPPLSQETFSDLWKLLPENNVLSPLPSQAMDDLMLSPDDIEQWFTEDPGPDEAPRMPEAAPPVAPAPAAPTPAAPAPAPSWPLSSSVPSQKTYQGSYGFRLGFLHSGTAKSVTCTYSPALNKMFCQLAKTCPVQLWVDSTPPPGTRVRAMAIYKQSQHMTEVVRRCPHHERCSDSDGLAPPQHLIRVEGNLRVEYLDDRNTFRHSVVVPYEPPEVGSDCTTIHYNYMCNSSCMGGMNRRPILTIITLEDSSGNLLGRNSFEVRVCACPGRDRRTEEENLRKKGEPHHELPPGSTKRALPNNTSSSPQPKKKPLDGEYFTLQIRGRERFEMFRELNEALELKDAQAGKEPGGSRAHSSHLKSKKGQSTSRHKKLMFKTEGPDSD

Q: Which activation [1] does the source give for `C[C@]12CC[C@H]3[C@@H](CCC4=C/C(=N/OCC(=O)O)CC[C@@]43C)[C@@H]1CC[C@@H]2O` here?
A: 13.7%

Q: And the Potency [2]?
A: inactive

Q: And the Potency [3]?
A: inactive

Q: For `CC1=CC(=O)[C@@H](O)[C@]2(C)C3[C@@H](O)[C@@H]4OC(=O)[C@@H]([C@H]4C)[C@]3(C)C(=O)C[C@@H]12` (stereo partly specified), which Potency [1] is on record?
A: 16.6 µM (active)

Q: And the Potency [2]?
A: inactive

Q: And the Potency [3]?
A: inactive

Q: What does the source list for `CC1=CC2OC3[C@H](O)C[C@@](C)([C@]34CO4)[C@@]2(CO)[C@H](O)C1=O` (stereo partly specified)?
A: Potency [1]: 23.9 µM (active); Potency [2]: inactive; Potency [3]: inactive

Q: For `CCOC(=O)c1ccnc2cc(C(OCCN3CCCCC3)c3ccccc3Cl)sc12` (stereo unspecified), which activation [1] is on record?
A: -5.67%

Q: What about the Potency [2] of the same molecule?
A: inactive

Q: What about the Potency [3] of the same molecule?
A: inactive

Q: With `C=CC/C=C\C/C=C\CCCCCCCc1cc(O)cc(O)c1` as the molecule, how does the activation [1] read?
A: -9.92%

Q: And the Potency [2]?
A: inactive

Q: And the Potency [3]?
A: inactive

Q: For `C[N@@+]1(CC2CC2)CC[C@]23c4c5ccc(O)c4O[C@H]2C(=O)CC[C@@]3(O)[C@H]1C5`, which activation [1] is on record?
A: -5.67%

Q: And the Potency [2]?
A: inactive

Q: And the Potency [3]?
A: inactive

Q: What does the source list for `C[C@]12CC[C@H](O[C@@H]3O[C@H](CO)[C@@H](O)[C@H](O)[C@H]3O[C@@H]3O[C@H](CO)[C@@H](O)[C@H](O)[C@H]3O)CC1=CC[C@@H]1[C@@H]2CC[C@]2(C)[C@@H](C3=CC(=O)OC3)CC[C@]12O`?
A: activation [1]: 8.93%; Potency [2]: inactive; Potency [3]: inactive

Q: What does the source list for `CCNC(=O)CC1N=C(c2ccc(Cl)cc2)c2cc(OC)ccc2-n2c(C)nnc21` (stereo unspecified)?
A: activation [1]: -24.1% and -15% and -22.4%; Potency [2]: inactive; Potency [4]: inactive; Potency [3]: inactive; Potency [5]: 9.34 µM (active); Potency [6]: 13.2 µM (active); Potency [7]: inactive

Q: What does the source list for `CCN(CC)C(=O)c1ccc(C2=CC3(CCNCC3)Oc3cccc(O)c32)cc1`?
A: activation [1]: -5.25%; Potency [2]: inactive; Potency [4]: inactive; Potency [3]: inactive; Potency [8]: inactive; Potency [9]: inactive; Potency [6]: inactive

Q: For `CCC(C)C1NC(=O)C2CCCN2C(=O)C(CC(C)C)OC(=O)CCNC(=O)C(C)N(C)C(=O)C(C(C)C)N(C)C1=O` (stereo unspecified) (cyclo([ξLac(3-iPr)]PI[NMeV][NMeA][βAla]); configuration not given here), which activation [1] is on record?
A: -7.14%

Q: And the Potency [2]?
A: inactive

Q: And the Potency [3]?
A: inactive

Q: For `CC1=C[C@H]2O[C@@H]3[C@H](O)[C@@H](O)[C@](C)([C@@]2(CO)C[C@@H]1O)[C@]31CO1`, which Potency [1] is on record?
A: 7.57 µM (active)

Q: And the Potency [2]?
A: inactive

Q: And the Potency [3]?
A: inactive

Q: With `CC(=O)O[C@H]1CC[C@H]2[C@@H]3CC[C@H]4CC(=O)C=C(C)[C@]4(C)[C@H]3CC[C@]12C` as the molecule, how does the activation [1] read?
A: -6.33%

Q: What about the Potency [2] of the same molecule?
A: inactive

Q: And the Potency [3]?
A: inactive

Q: Which results are given for `C/C=C(\C)C(O)C(C)/C=C(C)/C=C/C/C(C)=C/Cc1nc(OC)c(OC)c(O[C@@H]2O[C@@H](C)[C@H](O)[C@@H](O)[C@H]2O)c1C` (stereo partly specified)?
A: activation [1]: -19.1%; Potency [2]: inactive; Potency [3]: inactive

Q: Which activation [1] does the source give for `CC(C)(C)c1cc(C(C)(C)C)c2c(c1)C(O)(C(F)(F)F)C(=O)O2` (stereo unspecified) here?
A: 23.2%

Q: And the Potency [2]?
A: inactive

Q: What about the Potency [3] of the same molecule?
A: inactive

Q: What does the source list for `Cc1c(C(=O)Nc2cccc(C(F)(F)F)c2)cc(-c2ccccc2)n1CCCN1CCOCC1`?
A: activation [1]: -17.9% and -8.11%; Potency [2]: inactive; Potency [4]: inactive; Potency [3]: inactive; Potency [5]: inactive

Q: Which results are given for `CC1=CC2/C=C(\C)CCC(O)C3OC(C)(C)OC3CC(=O)OC23C(=O)NC(CC(C)C)C3C1C` (stereo unspecified)?
A: activation [1]: 6.87%; Potency [2]: inactive; Potency [3]: inactive

Q: Which results are given for `C[C@]12CCC(=O)C=C1CC[C@@H]1[C@@H]2[C@@H](O)C[C@]2(C)C(=O)CC[C@@H]12`?
A: activation [1]: 11%; Potency [2]: inactive; Potency [3]: inactive

Q: What does the source list for `C=C1[C@@H](C)[C@H]2[C@H](Cc3ccccc3)NC(=O)[C@]23[C@H](OC(C)=O)/C=C/[C@](C)(O)C(=O)[C@@H](C)C/C=C/[C@H]3[C@@H]1O`?
A: activation [1]: -8.04%; Potency [2]: inactive; Potency [3]: inactive

Q: Which results are given for `O=C1C=CC[C@@H]2[C@H]3CCCN4CCC[C@@H](CN12)[C@@H]34`?
A: activation [1]: -8.56% and -6.68%; Potency [2]: inactive; Potency [4]: inactive; Potency [3]: inactive; Potency [10]: inactive; Potency [9]: inactive; Potency [5]: inactive; Potency [6]: inactive

Q: With `COc1ccc2c3c([nH]c2c1)C(C=C(C)C)N1C(=O)C2CCCN2C(=O)C1C3` (stereo unspecified) as the molecule, how does the activation [1] read?
A: -3.82%

Q: What about the Potency [2] of the same molecule?
A: inactive

Q: What about the Potency [3] of the same molecule?
A: inactive

Q: What does the source list for `COC1CCCC(C)OC(=O)Cc2cc(O)cc(O)c2C(=O)C1` (stereo unspecified)?
A: Potency [1]: 16.6 µM (active); Potency [2]: inactive; Potency [3]: inactive

Q: With `C[C@@](O)(COc1ccc(C#N)cc1)C(=O)Nc1ccc(C#N)c(C(F)(F)F)c1` as the molecule, how does the activation [1] read?
A: -6.21%

Q: And the Potency [2]?
A: inactive

Q: What about the Potency [3] of the same molecule?
A: inactive

Q: What does the source list for `COc1c(C(C)C)cc2c(c1O)[C@@]1(C(=O)O)CCCC(C)(C)C1CC2` (stereo partly specified)?
A: activation [1]: -13%; Potency [2]: inactive; Potency [3]: inactive

Q: For `Cc1ccc(Cn2nc(C(=O)N[C@@H]3C(C)(C)[C@@H]4CC[C@@]3(C)C4)cc2-c2ccc(Cl)c(C)c2)cc1`, which activation [1] is on record?
A: -9.82%

Q: What about the Potency [2] of the same molecule?
A: inactive

Q: And the Potency [3]?
A: inactive

Q: For `COC(=O)[C@@]1(C)C(=O)C=C[C@]2(C)c3c(O)cc(C(C)C)cc3[C@H](O)[C@@H](OC(C)=O)C12` (stereo partly specified), which activation [1] is on record?
A: -3.05%

Q: And the Potency [2]?
A: inactive

Q: And the Potency [3]?
A: inactive

Q: For `CC1CCCC(=O)CCC/C=C/c2cc(O)cc(O)c2C(=O)O1` (stereo unspecified), which activation [1] is on record?
A: 7.14%

Q: And the Potency [2]?
A: inactive

Q: What about the Potency [3] of the same molecule?
A: inactive

Q: Which activation [1] does the source give for `C[C@@H]1CN(Cc2ccc(F)cc2)CCN1C(=O)COc1ccc(Cl)cc1NC(N)=O` here?
A: 1.91%

Q: What about the Potency [2] of the same molecule?
A: inactive

Q: And the Potency [4]?
A: inactive

Q: What about the Potency [3] of the same molecule?
A: inactive

Q: What about the Potency [7] of the same molecule?
A: 18.6 µM (active)

Q: Which activation [1] does the source give for `CO[C@H]1C[C@H](O[C@H]2CC[C@@]3(C)C(=CCC4C3CC[C@]3(C)[C@@H](C5=CC(=O)OC5)CC[C@]43O)C2)O[C@@H](C)[C@@H]1O[C@@H]1O[C@H](CO[C@@H]2O[C@H](CO)[C@@H](O)[C@H](O)[C@H]2O)[C@@H](O)[C@H](O)[C@H]1O` (stereo partly specified) here?
A: 0%

Q: And the Potency [2]?
A: inactive

Q: What about the Potency [3] of the same molecule?
A: inactive
